Experimental data: PubChem BioAssay AID720551 (National Center for Advancing Translational Sciences (NCATS), 2013)
Hit rate of the full screen: of about 340,000 compounds, about 1,300 (0.38%) were called active. The sample holds actives, similar compounds and a random draw of the others, so the mix is not that of the screen.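 Rule for the calls: active = maximum activity change below -70%; inconclusive = maximum activity change between -70% and -50%; inactive = maximum activity change above -50%.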

target: Voltage-gated inwardly rectifying potassium channel KCNH2 (Homo sapiens) (UniProt Q12809); test: qHTS for Inhibitors of KCHN2 3.1: Wildtype qHTS; details: U2OS, BacMam KCNH2, thallium flux FluxOr; at 1.84 µM; hits give low values
Sequence (Q12809 whole entry, looked up): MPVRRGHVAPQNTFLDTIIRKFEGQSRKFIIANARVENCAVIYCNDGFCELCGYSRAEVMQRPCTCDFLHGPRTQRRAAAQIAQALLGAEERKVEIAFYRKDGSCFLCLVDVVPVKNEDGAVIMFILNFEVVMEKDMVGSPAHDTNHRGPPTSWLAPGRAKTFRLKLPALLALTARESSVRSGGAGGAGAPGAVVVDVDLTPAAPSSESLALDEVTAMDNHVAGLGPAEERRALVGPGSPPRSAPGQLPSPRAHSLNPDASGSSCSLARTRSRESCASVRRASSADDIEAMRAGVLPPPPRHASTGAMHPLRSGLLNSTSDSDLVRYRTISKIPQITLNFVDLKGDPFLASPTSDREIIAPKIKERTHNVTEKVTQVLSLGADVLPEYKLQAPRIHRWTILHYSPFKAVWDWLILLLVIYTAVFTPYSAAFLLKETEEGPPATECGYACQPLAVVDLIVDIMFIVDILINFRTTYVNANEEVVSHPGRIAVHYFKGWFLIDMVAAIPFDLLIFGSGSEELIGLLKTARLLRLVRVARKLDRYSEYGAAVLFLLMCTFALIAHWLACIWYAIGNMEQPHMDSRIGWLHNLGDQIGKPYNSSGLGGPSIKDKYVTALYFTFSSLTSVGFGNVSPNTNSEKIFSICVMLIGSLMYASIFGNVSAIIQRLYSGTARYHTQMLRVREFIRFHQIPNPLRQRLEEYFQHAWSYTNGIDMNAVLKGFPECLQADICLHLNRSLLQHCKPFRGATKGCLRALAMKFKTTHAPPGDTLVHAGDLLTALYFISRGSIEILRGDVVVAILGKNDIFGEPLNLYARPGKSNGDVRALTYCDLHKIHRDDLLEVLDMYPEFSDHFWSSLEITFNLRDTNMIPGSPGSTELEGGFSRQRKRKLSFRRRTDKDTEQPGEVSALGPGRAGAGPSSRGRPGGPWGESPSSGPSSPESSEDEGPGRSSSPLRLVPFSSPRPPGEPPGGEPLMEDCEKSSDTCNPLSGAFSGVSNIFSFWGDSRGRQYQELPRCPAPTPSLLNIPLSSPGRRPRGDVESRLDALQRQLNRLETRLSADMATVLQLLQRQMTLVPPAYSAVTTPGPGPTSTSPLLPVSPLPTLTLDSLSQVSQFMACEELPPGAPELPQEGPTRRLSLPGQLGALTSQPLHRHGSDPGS
Summary of the method: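 U2OS cells were transduced with wild-type KCNH2 virus (2.03 x 10^8 / mL) for 4 h at room temperature, then cultured overnight at 37 C. Thallium flux was read with FluxOr dye. Rate constants were normalized to DMSO controls.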
% is set by controls: 0 for no effect and ±100 for the full control effect.

For CCOc1ccc(S(=O)(=O)NCCC(=O)NNC(=O)c2ccc(F)cc2)cc1, which activity change is on record?
The activity change was -9.08% (inactive).

COc1ccc(SC[C@H](Cc2ccccc2)N2CCN(CCc3ccccc3)CCC2=O)cc1 was tested. Which activity change did it give?
The activity change was -108% (active).

Cc1ccc(-c2ccc(CN3C(C(C)C)C(=O)N(Cc4cn(CCC5OCCO5)nn4)CCS3(=O)=O)cc2)cc1 (centres undefined) was tested. Which activity change did it give?
The activity change was -23.7% (inactive).

Which activity change does the source give for O=C(CCN1CCCCC1)Nc1ccc(F)c(F)c1 here?
The activity change was -2.99% (inactive).

Which activity change does the source give for O=C(Nc1cccc(C(=O)O)c1)/C(=C\c1ccccc1)NC(=O)c1ccc(Br)o1 here?
The activity change was 9.44% (inactive).

With C[C@@H]1CN([C@@H](C)CO)C(=O)CCCn2cc(nn2)CO[C@H]1CN(C)S(=O)(=O)c1ccc(-n2cccn2)cc1 as the compound, how does the activity change read?
Its activity change is -21.9% (inactive).

For Cc1ccc(S(=O)(=O)/N=C2\C=C(NS(=O)(=O)c3ccc(C)cc3)C(=O)c3ccccc32)cc1, which activity change is on record?
Its activity change is 1.35% (inactive).

With CN(C)C1=NC[C@H](Cc2ccccc2)N1CCc1ccc(F)cc1 as the compound, how does the activity change read?
Its activity change is -88.4% (active).

CC(C)CC1C(=O)N(Cc2cn(Cc3ccco3)nn2)CCS(=O)(=O)N1Cc1ccc(-c2ccc(Cl)c(Cl)c2)cc1 (centres undefined) was tested. Which activity change did it give?
The activity change was -32.9% (inactive).

How did the activity change turn out when O=C(Oc1ccccc1)c1ccc2nccnc2c1 was run?
The activity change was -169% (active).

Which activity change does the source give for Cc1ccc(-c2ccc(C3=CC(=O)CC(C)(C)C3=O)cc2)cc1 here?
Its activity change is -2.66% (inactive).

With Cc1cc2ccccn2c1C(=O)c1cccc(F)c1 as the compound, how does the activity change read?
The activity change was -0.532% (inactive).

COc1ccc(CN2C[C@H]3CON(C)[C@H]3C[C@H]2c2ccc(-c3cccc(F)c3)cc2)cc1 was tested. Which activity change did it give?
The activity change was -20.5% (inactive).

How did the activity change turn out when Nc1cc(C(=O)N2CCN(c3ccccc3Cl)CC2)ccc1N1CC2CC(C1)c1cccc(=O)n1C2 (centres undefined) was run?
Its activity change is 6.37% (inactive).

O=C(CN1CCN(C/C=C/c2ccccc2)CC1)Nc1ccc(F)cc1F was tested. Which activity change did it give?
Its activity change is -155% (active).

Which activity change does the source give for Cc1cc(C)c(S(=O)(=O)NCCCN2CCOCC2)cc1Br here?
Its activity change is 12.5% (inactive).

COc1ccccc1NC(=O)CCN1CCN(c2ccc(Cl)cc2)CC1 was tested. Which activity change did it give?
The activity change was 0.203% (inactive).

COc1ccc(NC(=O)N2CCCC2C(=O)NCc2ccccc2Cl)cc1 (centres undefined) was tested. Which activity change did it give?
The activity change was -3.26% (inactive).

How did the activity change turn out when O=C(CCCN1C(=O)C(c2ccccc2)Oc2cccnc21)Nc1ccccc1Br (centres undefined) was run?
Its activity change is -7.82% (inactive).

With CC1(C)CC(=O)C=C(c2ccccc2CO)C1=O as the compound, how does the activity change read?
The activity change was 2.31% (inactive).

With O=C1CN(C(=O)COc2c(Cl)cccc2Cl)c2ccccc2N1 as the compound, how does the activity change read?
The activity change was -143% (active).

How did the activity change turn out when CCCc1c(C)nc2scc(-c3ccc(Cl)cc3)n2c1=O was run?
Its activity change is -21.6% (inactive).

Which activity change does the source give for CCOC(=O)C1CCN(C(=O)c2ccc3c(=O)n4nc(Nc5ccccc5CC)sc4nc3c2)CC1 here?
Its activity change is -22.8% (inactive).

CCN(CC)C(=O)C1=C(C)N(Cc2ccc(C(C)(C)C)cc2)C(=O)C(CC(=O)NCc2cccc3ccccc23)C1 (centres undefined) was tested. Which activity change did it give?
The activity change was -4.42% (inactive).

How did the activity change turn out when O=C1[C@H]2[C@@H](c3ccc(C(F)(F)F)cc3)N[C@]3(CCCN(Cc4ccc(Cl)cc4)C3=O)[C@H]2C(=O)N1Cc1ccccc1 was run?
The activity change was -9.13% (inactive).

For COc1ccc(CCNC(=O)CN2C(=O)CCSc3ccccc32)c(OC)c1, which activity change is on record?
The activity change was -169% (active).

CCOc1ccc(CCNC(=O)COC(=O)c2ccc(C)c(S(=O)(=O)N3CCOCC3)c2)cc1OCC was tested. Which activity change did it give?
The activity change was -0.902% (inactive).

How did the activity change turn out when CC1CCc2[nH]c3ccc(C(=O)N(C)CC(=O)Nc4cccc(F)c4)cc3c2C1 (centres undefined) was run?
Its activity change is 2.89% (inactive).

For CCN1CCN(CC(=O)Nc2sc3c(c2C#N)CCC3)CC1, which activity change is on record?
The activity change was 5.2% (inactive).

For C[C@H]1CN([C@@H](C)CO)C(=O)CCCn2cc(nn2)CO[C@@H]1CN(C)S(=O)(=O)c1ccc(-n2cccn2)cc1, which activity change is on record?
The activity change was 12.7% (inactive).

Which activity change does the source give for c1ccc(CCc2ccccn2)cc1 here?
The activity change was 15.2% (inactive).

Cc1ccccc1C#CC1=CC(=O)CC(C)(C)C1 was tested. Which activity change did it give?
Its activity change is 11% (inactive).

O=C(Nc1ccc(Br)cc1)C1CCC(=O)N1Cc1ccccc1Cl (centres undefined) was tested. Which activity change did it give?
Its activity change is -94.2% (active).

For CCOc1ccc(NC(=O)CN2CCN(CC(=O)Nc3ccc(OC)cc3)CC2)cc1, which activity change is on record?
The activity change was -141% (active).

COc1ccc(OC)c(CN2CCN(C(=O)CNC(=O)c3cc(C)cc(C)c3)CC2)c1 was tested. Which activity change did it give?
Its activity change is -138% (active).

Which activity change does the source give for Clc1ccc(COn2c(-c3ccc(Cl)cc3Cl)nc3ncccc32)cc1 here?
Its activity change is 1.98% (inactive).

How did the activity change turn out when COc1cccc(CNC(=O)CCC2CCCN(Cc3ccc(OC(F)F)cc3)C2)c1 (centres undefined) was run?
The activity change was -23.2% (inactive).

Which activity change does the source give for CCC(c1nnnn1Cc1ccco1)N(CCc1ccccc1)Cc1cc2cccc(C)c2[nH]c1=O (centres undefined) here?
The activity change was -261% (active).

With CC1(C)NC(=O)N(CC(=O)Nc2ccc(-c3ccccc3)cc2)C1=O as the compound, how does the activity change read?
The activity change was -12.6% (inactive).

With O=C(C1CCCO1)N1CCN(C(=O)C23CC4CC(CC(C4)C2)C3)CC1 (centres undefined) as the compound, how does the activity change read?
The activity change was -8.69% (inactive).

With O=C(O)c1ccccc1Cc1ccc(F)c2ccccc12 as the compound, how does the activity change read?
The activity change was 3.97% (inactive).

How did the activity change turn out when COc1ccc(-n2c(-c3ccc(Cl)cc3)n[nH]c2=S)c(OC)c1 was run?
Its activity change is -22.5% (inactive).

Cc1ccc([C@H]2N[C@]3(CCCN(CC4CCCCC4)C3=O)[C@H]3C(=O)N(Cc4ccccc4)C(=O)[C@@H]23)cc1 was tested. Which activity change did it give?
Its activity change is 2.25% (inactive).

Which activity change does the source give for COc1ccc(-n2nnnc2CNC(=O)c2ccc3ccccc3c2)cc1 here?
Its activity change is -0.166% (inactive).

O=C(CN1CCN(C(=O)c2ccco2)CC1)Nc1ccc2c(c1)OCO2 was tested. Which activity change did it give?
Its activity change is -4.79% (inactive).

How did the activity change turn out when COCC1CCCCN1C(=O)c1cc(COc2ccc(C)c(C)c2)on1 (centres undefined) was run?
Its activity change is -11.8% (inactive).

Which activity change does the source give for O=C(CN1CCN(C(=O)c2cccc(F)c2)CC1)Nc1ccccc1F here?
The activity change was 4.68% (inactive).

C[C@H](CO)N1C[C@H](C)[C@@H](CN(C)C(=O)c2cnccn2)Oc2ncc(Br)cc2C1=O was tested. Which activity change did it give?
The activity change was -7.83% (inactive).

With O=C1CC[C@H](O)CCN1[C@H](CSc1ccc(Br)cc1)Cc1ccccc1 as the compound, how does the activity change read?
Its activity change is 0.842% (inactive).

Which activity change does the source give for COCCNC(=O)c1ccc(N2CCC3(CC2)OCCO3)c([N+](=O)[O-])c1 here?
The activity change was -4.71% (inactive).

For Cc1c(NC(=O)COC(=O)/C=C/c2cccc(F)c2)c(=O)n(-c2ccccc2)n1C, which activity change is on record?
Its activity change is 0.394% (inactive).

With CC1CCC2(CC1)NC(=O)N(CC(=O)NCc1ccco1)C2=O (centres undefined) as the compound, how does the activity change read?
Its activity change is 5.92% (inactive).

O=Nc1c(O)cc(O)c2ccccc12 was tested. Which activity change did it give?
The activity change was -0.133% (inactive).

How did the activity change turn out when O=Cc1cn(CCOc2ccc(F)cc2)c2ccccc12 was run?
Its activity change is -0.818% (inactive).
